Experiment in all cases: NCI-60 one-dose screen, 48 h (100 = growth as untreated, 0 = no growth, -100 = all killed)
Test [1] concerns T-47D breast. The note with it: 10 µM unless noted.
The test system of test [2] is MDA-MB-435 melanoma. The following applies: 10 µM unless noted.
Test [3] concerns SW-620 colon. The note with it: 10 µM unless noted.
The subject of test [4] is MCF7 breast. The note with it: 10 µM unless noted.
The test system of test [5] is HCT-116 colon. The following applies: 10 µM unless noted.
Test [6] relates to HCC-2998 colon. The following applies: 10 µM.
Test [7] deals with KM12 colon. The note with it: 10 µM unless noted.
Test [8] has as its system BT-549 breast. The following applies: 10 µM unless noted.

Compounds without any hit were thinned out: in the full panel of roughly 83,000, 20% have a hit.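 Percent growth is the endpoint: 0 to 100 indicates growth inhibition (40 means 60% inhibition), 0 means no net growth, and negative values indicate cell death.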 A number with no mark means an inactive call. The source made the active and inactive calls. How the source made its calls: active means growth percent below 10; inactive means the rest.

`Cn1nccc1Nc1nccc(-c2ccn([C@H](CO)c3ccc(Cl)c(F)c3)c(=O)c2)n1`: the growth in test [1] is 104%; in test [2], 55.4%; in test [3] it was 62.7%; in test [4], 93.1%; in test [5], 52.5%; in test [6] it was 36.9%. In test [7], the growth is 82.8%.

As to `O=C(COc1ccc(/C=C2\Cc3ccc(Cl)cc3C2=O)cc1)Nc1nccs1`, the growth was 85.2% in test [1]; 106% in test [8]; 106% in test [3]; 89% in test [4]; 91.3% in test [5]; 115% in test [7].

Take `CCCS(=O)(=O)Nc1ccc(F)c(C(=O)c2c[nH]c3ncc(-c4ccc(Cl)cc4)cc23)c1F`: the growth in test [1] was 8.42% (active); in test [8], 41.1%; in test [3] it was 78.5%; in test [4], 44.6%; in test [5], 27.3%; in test [7] it was 32%.

As to `Ic1ccccc1-c1ccccc1`, the growth was 107% in test [1]; 121% in test [2]; 102% in test [3]; 103% in test [4]; 111% in test [5]; 114% in test [6]. Moreover, the growth in test [7] is 109%.

Consider `CCN(CC)c1cc2oc3cc(N)cc(=N)c-3nc2cc1C`, for which the growth in test [1] is 39%; in test [2] it was -64.8% (active); in test [3], 24.1%; in test [4], 1.63% (active); in test [5], -12.2% (active); in test [7], 40.2%.

Take `COc1ccc(F)c(F)c1C(=O)c1cnc(NC2CCN(S(C)(=O)=O)CC2)nc1N`: the growth in test [1] was -3.23% (active); in test [2], -33.3% (active); in test [3] it was 0.808% (active); in test [4], 2.53% (active); in test [5] it was 4.77% (active); in test [6] it was -26.5% (active). Besides, the growth in test [7] was 4.84% (active).

Turning to `CCOc1ccc(N=C(C)Nc2ccc(OCC)cc2)cc1`, the growth in test [1] is 105%; in test [2] it was 115%; in test [3], 104%; in test [4] it was 102%; in test [5] it was 104%; in test [7] it was 117%.

Take `c1ccc2c(c1)CCN(NCCN1CCCC1)C2`: the growth in test [1] was 91.4%; in test [3], 94.8%; in test [4], 96.5%; in test [5], 85.6%; in test [6], 95%; in test [7] it was 100%.

Take `COC(=O)[C@]12CC[C@@H](C)[C@H](C)[C@@H]1C1=CC[C@@H]3[C@@]4(C)C(c5cnco5)=C[C@@](C)(CO)C4=CC[C@@]3(C)[C@]1(C)CC2`: the growth was 14.7% in test [1]; 60.5% in test [2]; 50.9% in test [3]; 37.1% in test [4]; 22.6% in test [5]; 45.5% in test [6]. Further, in test [7], the growth is 37.2%.

For `Clc1nc(Cl)c2ncn(CC#CCn3cnc4c(Cl)nc(Cl)nc43)c2n1`, the growth in test [1] was -21.5% (active); in test [2], 4.04% (active); in test [3], -44.7% (active); in test [4], -22.8% (active); in test [5] it was -34.6% (active); in test [7], -45.8% (active).

Turning to `Clc1ccc2c(NCCCNCc3ccc4c(c3)OCO4)ccnc2c1`, the growth in test [1] is -0.471% (active); in test [2], -34.6% (active); in test [3], 28.9%; in test [4], 31.5%; in test [5] it was 36.5%; in test [6], 5.99% (active). The growth in test [7] was 65.4%.

Turning to `Cc1cc(C)n(CC(=O)Nc2ccc(-c3nc4ccccc4s3)cc2)n1`, the growth in test [1] was 93.3%; in test [2], 107%; in test [3], 113%; in test [4], 26.6%; in test [5] it was 107%; in test [7], 100%.

In the case of `COC(=O)c1[nH]cnc1/N=N/N(C)CCO`, the growth is 91.1% in test [1]; 112% in test [2]; 102% in test [3]; 96% in test [4]; 93.5% in test [5]; 106% in test [7].

On to `Brc1ccc([I+]c2ccc(Br)cc2)cc1`, for which the growth is 16.4% in test [1]; 17.8% in test [3]; 7.26% (active) in test [4]; 8.91% (active) in test [5]; 25% in test [6]; 3.55% (active) in test [7].

`CC(=O)C(C(C)=O)C(c1ccccc1)C(C(C)=O)C(C)=O`: the growth was 102% in test [1]; 104% in test [2]; 110% in test [3]; 90.2% in test [4]; 91.3% in test [5]; 106% in test [6]. Further, in test [7], the growth is 110%.

`C/C(=C(/c1ccc(Cl)cc1)c1ccc(OCCN2CCCCCC2)cc1)c1ccccc1`: the growth in test [1] was 71.1%; in test [2], 92.6%; in test [3] it was 54%; in test [4] it was 76%; in test [5], 50%; in test [7], 30.7%.

On to `CCn1c(-c2nonc2N)nc2c(C#CC(C)(C)O)ncc(OC[C@H]3CCCNC3)c21`, for which the growth is 66.7% in test [1]; 46.1% in test [3]; 15.6% in test [4]; 44.5% in test [5]; 81.4% in test [6]; 35.9% in test [7].

As for `CC(=O)OC(C(=O)c1ccccc1)c1ccccc1` (stereo not drawn), the growth in test [1] was 95.5%; in test [2], 108%; in test [3] it was 99.3%; in test [4], 95.8%; in test [5], 95.8%; in test [7] it was 101%.

As to `CNC(=O)c1cc(COc2nnc(Nc3ccc(Cl)cc3)c3ccoc23)ccn1`, the growth in test [1] is 15.2%; in test [2], 73.2%; in test [3], 108%; in test [4] it was 48.1%; in test [5], 35.5%; in test [6], 94.3%. In addition, in test [7], the growth is 53.8%.

Regarding `N#Cc1c(NC(=O)c2ccco2)[n+]([O-])c2cc(F)c(F)cc2[n+]1[O-]`, the growth in test [1] was 71.8%; in test [2], 98%; in test [3], 87.5%; in test [4], 67.5%; in test [5] it was 101%; in test [7], 85%.

As for `Clc1ccc(C(Cn2ccnc2)OCc2ccsc2Cl)c(Cl)c1` (stereo not drawn), the growth in test [1] was 43.5%; in test [2], -0.595% (active); in test [3] it was 45.1%; in test [4], 43.7%; in test [5], 26.3%; in test [7], 24.6%.
